Data from the supplement of paper PMC10849652.
The full data set covers some 8,800 targets. This sample favours those with a hit. About 0.5% of all pairs of compound and target were hits.

Key:
Experiment in all cases: log2 fold change, soluble protein after heating vs DMSO (PISA); higher = thermal stabilisation; K562 lysate, 10 uM; active = over 0.2 and 3.5 SD of the protein, either way, in both replicates (recomputed)
alvocidib = compound: CN1CC[C@H](c2c(O)cc(O)c3c(=O)cc(-c4ccccc4Cl)oc23)[C@H](O)C1 [alvocidib]
How it was run: (§1)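 K562 pellets were dounce-homogenised in PBS pH 7.4 containing 1 mM MgCl2, and the crude extract, at 1 mg/mL protein, was exposed to 10 μM compound for 30 min. Aliquots were heated for 3 min across 48°C-58°C, pooled, brought to 0.5% NP-40 at 4°C and spun at 21,000xg for 90 min, with the supernatant taken as soluble protein. TMTpro 16plex LC-MS/MS with equalised channel sums quantified that protein. Values are log-two fold changes in thermal stability relative to solvent controls, taken from duplicates.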

Tubastatin A = compound: CN1CCc2c(c3ccccc3n2Cc2ccc(C(=O)NO)cc2)C1 [Tubastatin A]
How it was run: as §1

[1] = compound: CNc1nc(-c2ccc3c(N)n[nH]c3c2)cc(N2C[C@@H](C(=O)NC3CCCCC3)CC[C@H]2C)n1
How it was run: as §1

encorafenib = compound: COC(=O)N[C@@H](C)CNc1nccc(-c2cn(C(C)C)nc2-c2cc(Cl)cc(NS(C)(=O)=O)c2F)n1 [encorafenib]
How it was run: as §1

[2] = compound: COC(=O)[C@H](CCSC)NC(=O)C1=C(C=C(C=C1)NC[C@H](CS)N)C2=CC=CC=C2
How it was run: as §1

alisertib = compound: COc1cc(Nc2ncc3c(n2)-c2ccc(Cl)cc2C(c2c(F)cccc2OC)=NC3)ccc1C(=O)O [alisertib]
How it was run: as §1

[3] = compound: COc1cc2nc(-c3cc(F)ccc3O)nc(N[C@@H]3CNC[C@H]3C(C)(C)O)c2cc1OC
How it was run: as §1

gefitinib = compound: COc1cc2ncnc(Nc3ccc(F)c(Cl)c3)c2cc1OCCCN1CCOCC1 [gefitinib]
How it was run: as §1

[4] = compound: CNC(=O)C1=CC=CC=C1NC2=NC(=NC=C2Cl)NC3=C(C=C(C=C3)N4CCOCC4)OC
How it was run: as §1

defactinib = compound: CNC(=O)c1ccc(Nc2ncc(C(F)(F)F)c(NCc3nccnc3N(C)S(C)(=O)=O)n2)cc1 [defactinib]
How it was run: as §1

Measured: log2 fold change

ANKRD30A (UniProt Q9BXX3)
Sequence of UniProt Q9BXX3 (Q9BXX3 whole entry, looked up): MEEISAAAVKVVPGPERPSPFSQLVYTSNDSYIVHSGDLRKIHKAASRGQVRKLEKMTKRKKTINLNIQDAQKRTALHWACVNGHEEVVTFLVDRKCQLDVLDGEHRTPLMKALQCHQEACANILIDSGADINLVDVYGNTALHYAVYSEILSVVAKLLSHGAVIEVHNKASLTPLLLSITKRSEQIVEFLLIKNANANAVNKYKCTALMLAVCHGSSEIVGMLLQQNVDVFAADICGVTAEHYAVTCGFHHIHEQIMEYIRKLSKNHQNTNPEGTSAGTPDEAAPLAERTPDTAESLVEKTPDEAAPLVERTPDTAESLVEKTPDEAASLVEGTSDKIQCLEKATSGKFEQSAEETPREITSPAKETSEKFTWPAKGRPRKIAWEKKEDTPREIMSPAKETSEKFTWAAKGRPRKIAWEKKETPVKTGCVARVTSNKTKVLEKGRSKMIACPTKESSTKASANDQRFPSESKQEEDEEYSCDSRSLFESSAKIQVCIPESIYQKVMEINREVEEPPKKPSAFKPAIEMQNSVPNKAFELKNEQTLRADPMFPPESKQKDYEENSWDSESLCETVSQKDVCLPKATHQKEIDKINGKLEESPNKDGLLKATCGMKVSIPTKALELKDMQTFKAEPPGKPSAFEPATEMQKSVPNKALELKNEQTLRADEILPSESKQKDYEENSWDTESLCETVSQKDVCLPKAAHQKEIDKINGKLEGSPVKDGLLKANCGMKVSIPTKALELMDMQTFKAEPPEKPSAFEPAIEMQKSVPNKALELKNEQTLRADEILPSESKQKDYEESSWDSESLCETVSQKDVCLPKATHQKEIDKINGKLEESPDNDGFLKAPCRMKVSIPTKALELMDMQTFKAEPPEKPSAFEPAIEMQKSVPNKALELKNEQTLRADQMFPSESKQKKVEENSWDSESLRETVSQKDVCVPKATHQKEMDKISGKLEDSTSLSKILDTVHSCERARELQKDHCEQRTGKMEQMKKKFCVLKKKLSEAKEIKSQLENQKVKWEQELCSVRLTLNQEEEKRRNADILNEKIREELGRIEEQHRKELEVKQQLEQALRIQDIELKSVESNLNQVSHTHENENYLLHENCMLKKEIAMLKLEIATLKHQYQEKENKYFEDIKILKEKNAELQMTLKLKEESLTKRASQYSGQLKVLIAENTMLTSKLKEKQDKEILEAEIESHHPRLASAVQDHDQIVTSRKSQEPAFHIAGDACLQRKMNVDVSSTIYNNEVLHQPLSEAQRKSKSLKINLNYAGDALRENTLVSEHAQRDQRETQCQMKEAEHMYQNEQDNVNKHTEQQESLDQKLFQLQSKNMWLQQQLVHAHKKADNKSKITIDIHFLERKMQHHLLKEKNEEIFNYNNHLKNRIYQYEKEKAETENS
inactive: alvocidib -0.148 | Tubastatin A -0.294 | [1] 0.017 | encorafenib 0.053 | [2] 0 | alisertib -0.009 | gefitinib -0.03
active: [3] 1.45

ABRACL (UniProt Q9P1F3)
Sequence of UniProt Q9P1F3 (Q9P1F3 whole entry, looked up): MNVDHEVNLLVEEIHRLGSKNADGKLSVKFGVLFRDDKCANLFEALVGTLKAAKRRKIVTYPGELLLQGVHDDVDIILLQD
inactive: alvocidib -0.016 | [4] 0.121 | [1] 0.166 | alisertib 0.091 | [3] -0.081 | gefitinib -0.207

ALG3 (UniProt Q92685)
Sequence of UniProt Q92685 (Q92685 whole entry, looked up): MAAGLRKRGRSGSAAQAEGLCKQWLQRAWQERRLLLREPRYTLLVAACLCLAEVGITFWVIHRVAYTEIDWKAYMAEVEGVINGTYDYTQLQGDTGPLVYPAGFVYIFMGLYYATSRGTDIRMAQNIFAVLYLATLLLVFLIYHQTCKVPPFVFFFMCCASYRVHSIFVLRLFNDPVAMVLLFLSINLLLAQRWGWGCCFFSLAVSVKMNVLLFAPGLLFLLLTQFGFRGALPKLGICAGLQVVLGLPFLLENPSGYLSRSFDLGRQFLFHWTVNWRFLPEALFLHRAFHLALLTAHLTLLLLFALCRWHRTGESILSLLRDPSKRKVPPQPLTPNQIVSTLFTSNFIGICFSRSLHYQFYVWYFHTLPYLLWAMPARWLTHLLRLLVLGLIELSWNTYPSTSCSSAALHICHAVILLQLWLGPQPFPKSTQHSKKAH
inactive: alvocidib -0.04 | Tubastatin A -0.009 | [4] -0.436 | defactinib 0.165 | [1] -0.043 | encorafenib -0.061 | [2] 0.171 | [3] -0.033

AMDHD2 (UniProt Q9Y303)
inactive: alvocidib 0.012 | defactinib -0.059

ABCC5 (UniProt O15440)
inactive: alvocidib -0.12 | Tubastatin A 0.121 | [4] -0.002 | defactinib 0.125 | [1] 0.008 | encorafenib 0.165 | [2] -0.032 | [3] -0.012

ACLY isoform 2 (UniProt P53396)
inactive: alvocidib -0.147 | Tubastatin A 0.017 | defactinib 0.007 | encorafenib 0.072 | [2] 0.009 | alisertib -0.089 | [3] 0.071 | gefitinib -0.407

ADK, A0A5F9ZH76
inactive: alisertib 0.008 | [3] -0.063 | gefitinib 0.072

AP3D1 isoform 2 (UniProt O14617)
inactive: alvocidib 0.25 | [4] -0.06 | defactinib 0.078 | alisertib 0.093 | [3] 0.087 | gefitinib 0.111

ACTG1 (UniProt K7EM38)
inactive: encorafenib -0.286 | [2] 0.142 | [3] 0.099

ALDH3A1 (UniProt P30838)
Sequence of UniProt P30838 (P30838 whole entry, looked up): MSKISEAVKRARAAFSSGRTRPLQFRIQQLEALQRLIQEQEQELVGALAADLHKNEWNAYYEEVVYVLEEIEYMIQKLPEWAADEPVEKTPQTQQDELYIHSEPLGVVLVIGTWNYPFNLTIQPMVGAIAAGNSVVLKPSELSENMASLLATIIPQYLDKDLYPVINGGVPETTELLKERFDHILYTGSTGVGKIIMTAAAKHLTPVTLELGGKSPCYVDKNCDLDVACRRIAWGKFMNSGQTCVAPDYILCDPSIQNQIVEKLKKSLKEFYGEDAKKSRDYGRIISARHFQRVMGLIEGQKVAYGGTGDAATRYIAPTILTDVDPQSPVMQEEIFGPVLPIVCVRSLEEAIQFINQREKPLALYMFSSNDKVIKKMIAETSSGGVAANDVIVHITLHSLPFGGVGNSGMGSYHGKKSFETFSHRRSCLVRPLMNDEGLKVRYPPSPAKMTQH
inactive: alvocidib -0.218 | Tubastatin A 0.366 | [4] -0.065 | [1] -0.138 | [3] 0.165

ACAT1, A0A5F9ZHJ0
inactive: alvocidib -0.023 | Tubastatin A 0.081 | alisertib -0.035 | gefitinib -0.056

AGPAT2 (UniProt O15120)
inactive: alvocidib -0.008 | Tubastatin A 0.01 | [4] 0.091 | defactinib -0.104 | encorafenib 0.054 | [2] -0.043 | alisertib 0.009 | gefitinib 0.052

ANKRD40 (UniProt Q6AI12)
inactive: alvocidib 0.084 | Tubastatin A -0.164 | [4] 0.08 | defactinib 0.095 | [1] 0.101 | encorafenib 0.04 | [2] -0.109 | alisertib -0.188 | gefitinib -0.089

ALG13 isoform 2 (UniProt Q9NP73)
inactive: alvocidib 0.003 | alisertib -0.281 | gefitinib -0.095

ACYP2 (UniProt P14621)
Sequence of UniProt P14621 (P14621 whole entry, looked up): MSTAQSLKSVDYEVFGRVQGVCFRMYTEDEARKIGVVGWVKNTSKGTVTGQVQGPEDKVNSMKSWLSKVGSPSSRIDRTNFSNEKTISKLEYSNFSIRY
inactive: alvocidib 0.084 | Tubastatin A -0.021 | [4] 0.007 | alisertib -0.096 | [3] -0.009 | gefitinib -0.02
active: defactinib 0.329

ADD1 isoform 4 (UniProt P35611)
Sequence of UniProt P35611 (P35611 whole entry, looked up): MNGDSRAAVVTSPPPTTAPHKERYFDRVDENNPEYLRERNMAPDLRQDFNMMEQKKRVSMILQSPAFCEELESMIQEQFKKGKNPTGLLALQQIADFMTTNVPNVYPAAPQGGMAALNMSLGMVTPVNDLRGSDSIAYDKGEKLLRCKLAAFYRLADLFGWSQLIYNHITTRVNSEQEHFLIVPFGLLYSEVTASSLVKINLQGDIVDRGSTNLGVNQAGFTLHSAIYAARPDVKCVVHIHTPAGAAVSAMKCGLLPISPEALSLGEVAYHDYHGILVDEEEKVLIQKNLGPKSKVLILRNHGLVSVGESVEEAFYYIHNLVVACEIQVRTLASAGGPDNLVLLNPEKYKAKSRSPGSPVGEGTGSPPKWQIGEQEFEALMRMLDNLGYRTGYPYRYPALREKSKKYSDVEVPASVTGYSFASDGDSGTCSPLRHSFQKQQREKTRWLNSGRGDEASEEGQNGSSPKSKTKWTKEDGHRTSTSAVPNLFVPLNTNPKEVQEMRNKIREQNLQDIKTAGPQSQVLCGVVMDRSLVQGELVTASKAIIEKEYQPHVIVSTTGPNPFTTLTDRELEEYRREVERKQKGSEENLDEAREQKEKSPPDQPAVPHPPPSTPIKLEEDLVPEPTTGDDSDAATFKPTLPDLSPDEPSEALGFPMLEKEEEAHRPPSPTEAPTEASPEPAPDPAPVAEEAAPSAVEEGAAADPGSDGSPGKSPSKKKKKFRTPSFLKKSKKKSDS
inactive: alvocidib -0.397 | Tubastatin A 0.303 | [4] -0.081 | defactinib 0.071 | [1] 0.051 | encorafenib -0.034 | [2] 0 | [3] 0.094

ARHGEF2 (UniProt V9GYF0)
inactive: Tubastatin A -0.07 | defactinib -0.211 | [1] 0.082 | encorafenib -0.035 | [2] 0.014 | alisertib -0.083 | [3] 0.112 | gefitinib 0.229

ALKBH1 (UniProt Q13686)
inactive: alvocidib 0.003 | Tubastatin A -0.018 | [4] -0.113 | defactinib -0.008 | [1] 0.027 | encorafenib -0.016 | [2] 0.073 | alisertib -0.044 | gefitinib -0.07

ANKRD44 isoform 2 (UniProt Q8N8A2)
inactive: alvocidib -0.688 | [4] 0.075 | defactinib -0.129 | encorafenib -0.048 | [2] 0.103 | alisertib 0.2 | [3] 0.119 | gefitinib 0.169

ADAM17 (UniProt P78536)
inactive: alvocidib -0.066 | Tubastatin A 0.063 | [4] 0.011 | defactinib 0.005 | [1] 0.04 | encorafenib 0.09 | [2] 0.109 | alisertib -0.048 | gefitinib 0.031

ABHD13 (UniProt Q7L211)
inactive: alvocidib -0.225 | defactinib 0.022 | [1] -0.051 | encorafenib 0 | [2] 0.006 | alisertib 0.023 | [3] -0.019 | gefitinib 0.06

ABI1 isoform 6 (UniProt Q8IZP0)
inactive: encorafenib -0.212 | [2] 0.114 | [3] 0.023

ACVR1 (UniProt Q04771)
Sequence of UniProt Q04771 (Q04771 whole entry, looked up): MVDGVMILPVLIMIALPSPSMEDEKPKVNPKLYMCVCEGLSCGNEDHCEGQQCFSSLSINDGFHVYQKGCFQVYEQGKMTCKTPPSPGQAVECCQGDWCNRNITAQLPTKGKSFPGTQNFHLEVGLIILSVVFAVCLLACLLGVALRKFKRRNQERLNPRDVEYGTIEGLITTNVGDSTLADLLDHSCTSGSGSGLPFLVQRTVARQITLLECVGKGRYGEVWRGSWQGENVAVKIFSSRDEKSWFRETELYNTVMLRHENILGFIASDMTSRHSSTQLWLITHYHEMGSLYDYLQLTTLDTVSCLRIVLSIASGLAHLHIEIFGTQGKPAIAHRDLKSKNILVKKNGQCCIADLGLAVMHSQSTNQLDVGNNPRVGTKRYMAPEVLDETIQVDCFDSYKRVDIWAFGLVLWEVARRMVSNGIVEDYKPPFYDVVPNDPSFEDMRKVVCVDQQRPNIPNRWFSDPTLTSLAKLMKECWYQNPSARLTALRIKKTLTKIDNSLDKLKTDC
inactive: alvocidib 0.086 | [1] -0.056 | alisertib 0.069 | gefitinib 0.158

ANXA2 (UniProt H0YL33)
inactive: alvocidib 0.315 | Tubastatin A 0.109 | [4] -0.177 | [1] 0.222 | alisertib 0.001 | [3] 0.005 | gefitinib 0.097

ALKBH7 (UniProt Q9BT30)
inactive: alvocidib -0.016 | Tubastatin A -0.045 | [4] 0.35 | [1] -0.029 | encorafenib -0.115 | [2] 0.201 | alisertib 0.333 | gefitinib -0.108

ANKRD10 (UniProt Q9NXR5)
Sequence of UniProt Q9NXR5 (Q9NXR5 whole entry, looked up): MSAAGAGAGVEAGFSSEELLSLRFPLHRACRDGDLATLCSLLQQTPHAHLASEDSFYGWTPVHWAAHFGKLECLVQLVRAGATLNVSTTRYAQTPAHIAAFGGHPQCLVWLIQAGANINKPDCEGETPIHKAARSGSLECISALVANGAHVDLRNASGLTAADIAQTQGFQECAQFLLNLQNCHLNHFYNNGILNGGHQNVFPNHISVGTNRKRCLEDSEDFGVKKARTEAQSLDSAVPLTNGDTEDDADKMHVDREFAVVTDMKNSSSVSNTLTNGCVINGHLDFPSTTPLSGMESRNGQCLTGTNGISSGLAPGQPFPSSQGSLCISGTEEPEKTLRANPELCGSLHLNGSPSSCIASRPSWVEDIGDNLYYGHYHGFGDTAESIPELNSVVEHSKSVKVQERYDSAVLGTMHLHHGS
inactive: alvocidib 0.003 | Tubastatin A -0.037 | [4] 0.018 | defactinib 0.012 | [1] -0.016 | alisertib -0.018 | [3] 0.035 | gefitinib -0.047

ALDH18A1 isoform 2 (UniProt P54886)
Sequence of UniProt P54886 (P54886 whole entry, looked up): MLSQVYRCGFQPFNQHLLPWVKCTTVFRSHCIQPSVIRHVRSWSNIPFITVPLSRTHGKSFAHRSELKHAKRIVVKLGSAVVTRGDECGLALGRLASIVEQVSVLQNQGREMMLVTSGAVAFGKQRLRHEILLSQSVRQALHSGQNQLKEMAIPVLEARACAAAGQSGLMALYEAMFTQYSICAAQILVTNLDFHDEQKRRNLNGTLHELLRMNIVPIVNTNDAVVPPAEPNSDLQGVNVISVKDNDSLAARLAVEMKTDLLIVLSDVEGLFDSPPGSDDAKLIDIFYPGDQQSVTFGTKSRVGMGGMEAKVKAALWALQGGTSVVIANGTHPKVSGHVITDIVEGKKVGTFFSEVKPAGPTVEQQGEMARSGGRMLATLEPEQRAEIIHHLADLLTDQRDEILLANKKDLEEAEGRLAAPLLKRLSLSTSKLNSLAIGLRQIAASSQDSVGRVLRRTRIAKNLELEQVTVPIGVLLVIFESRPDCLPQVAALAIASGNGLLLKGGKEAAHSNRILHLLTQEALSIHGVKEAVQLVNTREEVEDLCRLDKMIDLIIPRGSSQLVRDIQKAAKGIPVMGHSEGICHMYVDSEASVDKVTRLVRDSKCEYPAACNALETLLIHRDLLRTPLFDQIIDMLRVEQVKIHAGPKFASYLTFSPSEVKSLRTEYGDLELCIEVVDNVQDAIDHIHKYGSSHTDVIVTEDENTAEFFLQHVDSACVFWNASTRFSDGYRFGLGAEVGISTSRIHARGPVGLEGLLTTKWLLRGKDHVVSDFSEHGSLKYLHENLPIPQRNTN
inactive: Tubastatin A -0.06 | defactinib 0.016 | [1] -0.139

ANXA13 isoform 2 (UniProt P27216)
inactive: alvocidib -0.121 | Tubastatin A -0.072 | [4] -0.059 | defactinib -0.036 | [1] -0.369 | alisertib 0.047 | [3] 0.034 | gefitinib 0.085
